Results as given in PubChem BioAssay.
“And” between values parts separate entries of the source, which are not always exact repeats. Equal entries are not always repeated. Unmarked numbers belong to inactive results. The source made the active and inactive calls. Unless noted, no stated cut-off is given here; in the data, active means inhibition above about 30%; inactive means the rest.

Experiments:
[1] = target: Nuclear receptor coactivator 3 (Homo sapiens) (UniProt Q9Y6Q9); experiment: NCOA3 GAL4-fusion reporter inhibition – cell-based, luminescence, quadruplicate, confirmation (AID 588792;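 active means mean inhibition over 43.08%, the solvent-only control mean plus 3 SD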;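 further: 0% = DMSO treated cells and 100% = gossypol at 36 µM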); settings: HEK293 GAL4-SRC3 luciferase reporter, at 3.6 µM, hits give high values
Sequence of Nuclear receptor coactivator 3 (Homo sapiens) (Q9Y6Q9 whole entry, looked up, the tested form may be a part): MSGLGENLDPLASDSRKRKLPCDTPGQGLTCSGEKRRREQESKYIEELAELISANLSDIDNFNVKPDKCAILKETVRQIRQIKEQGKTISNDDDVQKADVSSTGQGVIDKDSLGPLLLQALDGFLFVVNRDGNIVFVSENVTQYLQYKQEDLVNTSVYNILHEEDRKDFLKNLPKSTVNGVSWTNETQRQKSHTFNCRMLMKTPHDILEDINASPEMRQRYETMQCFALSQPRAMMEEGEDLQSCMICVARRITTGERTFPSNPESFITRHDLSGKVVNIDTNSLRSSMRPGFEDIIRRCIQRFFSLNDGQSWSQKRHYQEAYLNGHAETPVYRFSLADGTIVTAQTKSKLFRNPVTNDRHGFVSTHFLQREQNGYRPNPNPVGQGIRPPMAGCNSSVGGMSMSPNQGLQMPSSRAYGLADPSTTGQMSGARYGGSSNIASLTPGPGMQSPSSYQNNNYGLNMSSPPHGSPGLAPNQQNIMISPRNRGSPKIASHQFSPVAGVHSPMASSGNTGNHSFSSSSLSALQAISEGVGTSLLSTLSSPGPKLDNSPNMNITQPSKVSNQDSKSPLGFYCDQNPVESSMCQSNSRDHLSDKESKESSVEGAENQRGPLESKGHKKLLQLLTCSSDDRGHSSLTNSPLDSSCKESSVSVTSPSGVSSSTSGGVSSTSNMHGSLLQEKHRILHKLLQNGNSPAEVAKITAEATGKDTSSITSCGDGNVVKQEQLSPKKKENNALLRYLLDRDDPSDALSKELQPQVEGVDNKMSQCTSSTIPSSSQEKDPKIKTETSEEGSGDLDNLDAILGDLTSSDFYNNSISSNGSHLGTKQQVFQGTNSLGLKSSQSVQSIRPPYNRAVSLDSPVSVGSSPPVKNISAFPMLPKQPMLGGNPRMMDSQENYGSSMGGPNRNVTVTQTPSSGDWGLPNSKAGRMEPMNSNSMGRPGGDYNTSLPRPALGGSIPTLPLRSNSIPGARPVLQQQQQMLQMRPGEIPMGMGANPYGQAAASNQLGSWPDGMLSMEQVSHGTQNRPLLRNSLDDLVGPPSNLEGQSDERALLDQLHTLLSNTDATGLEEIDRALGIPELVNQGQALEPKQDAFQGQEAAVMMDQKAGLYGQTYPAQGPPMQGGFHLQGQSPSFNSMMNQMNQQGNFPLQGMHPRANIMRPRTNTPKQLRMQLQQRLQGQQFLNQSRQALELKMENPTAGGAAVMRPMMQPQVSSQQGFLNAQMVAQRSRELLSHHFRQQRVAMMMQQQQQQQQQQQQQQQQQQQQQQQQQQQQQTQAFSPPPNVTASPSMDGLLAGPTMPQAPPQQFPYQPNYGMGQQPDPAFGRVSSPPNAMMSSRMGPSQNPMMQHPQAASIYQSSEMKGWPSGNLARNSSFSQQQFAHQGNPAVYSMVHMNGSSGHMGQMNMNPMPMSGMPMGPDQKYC

[2] = system: transactivating tegument protein VP16 (Human herpesvirus 1), Gal4-VP16 luciferase reporter; experiment: repression of VP16-driven luciferase reporter – cell-based, luminescence, high throughput, counter-screen for SRC3 inhibitor project (AID 588794); settings: mammalian cells, at 3.6 µM, hits give high values
[3] = target: Nuclear receptor coactivator 1 (Homo sapiens) (UniProt Q15788); experiment: NCOA1 GAL4-fusion reporter inhibition – cell-based, luminescence, quadruplicate, confirmation (AID 588820;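 active means mean inhibition above 46.68%, the untreated control wells mean plus 3 SD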;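 further: 0% = DMSO wells and 100% = gossypol 36 µM treated wells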); settings: HEK293 GAL4-SRC1 luciferase reporter, at 3.6 µM, hits give high values
Sequence of Nuclear receptor coactivator 1 (Homo sapiens) (Q15788 whole entry, looked up, the tested form may be a part): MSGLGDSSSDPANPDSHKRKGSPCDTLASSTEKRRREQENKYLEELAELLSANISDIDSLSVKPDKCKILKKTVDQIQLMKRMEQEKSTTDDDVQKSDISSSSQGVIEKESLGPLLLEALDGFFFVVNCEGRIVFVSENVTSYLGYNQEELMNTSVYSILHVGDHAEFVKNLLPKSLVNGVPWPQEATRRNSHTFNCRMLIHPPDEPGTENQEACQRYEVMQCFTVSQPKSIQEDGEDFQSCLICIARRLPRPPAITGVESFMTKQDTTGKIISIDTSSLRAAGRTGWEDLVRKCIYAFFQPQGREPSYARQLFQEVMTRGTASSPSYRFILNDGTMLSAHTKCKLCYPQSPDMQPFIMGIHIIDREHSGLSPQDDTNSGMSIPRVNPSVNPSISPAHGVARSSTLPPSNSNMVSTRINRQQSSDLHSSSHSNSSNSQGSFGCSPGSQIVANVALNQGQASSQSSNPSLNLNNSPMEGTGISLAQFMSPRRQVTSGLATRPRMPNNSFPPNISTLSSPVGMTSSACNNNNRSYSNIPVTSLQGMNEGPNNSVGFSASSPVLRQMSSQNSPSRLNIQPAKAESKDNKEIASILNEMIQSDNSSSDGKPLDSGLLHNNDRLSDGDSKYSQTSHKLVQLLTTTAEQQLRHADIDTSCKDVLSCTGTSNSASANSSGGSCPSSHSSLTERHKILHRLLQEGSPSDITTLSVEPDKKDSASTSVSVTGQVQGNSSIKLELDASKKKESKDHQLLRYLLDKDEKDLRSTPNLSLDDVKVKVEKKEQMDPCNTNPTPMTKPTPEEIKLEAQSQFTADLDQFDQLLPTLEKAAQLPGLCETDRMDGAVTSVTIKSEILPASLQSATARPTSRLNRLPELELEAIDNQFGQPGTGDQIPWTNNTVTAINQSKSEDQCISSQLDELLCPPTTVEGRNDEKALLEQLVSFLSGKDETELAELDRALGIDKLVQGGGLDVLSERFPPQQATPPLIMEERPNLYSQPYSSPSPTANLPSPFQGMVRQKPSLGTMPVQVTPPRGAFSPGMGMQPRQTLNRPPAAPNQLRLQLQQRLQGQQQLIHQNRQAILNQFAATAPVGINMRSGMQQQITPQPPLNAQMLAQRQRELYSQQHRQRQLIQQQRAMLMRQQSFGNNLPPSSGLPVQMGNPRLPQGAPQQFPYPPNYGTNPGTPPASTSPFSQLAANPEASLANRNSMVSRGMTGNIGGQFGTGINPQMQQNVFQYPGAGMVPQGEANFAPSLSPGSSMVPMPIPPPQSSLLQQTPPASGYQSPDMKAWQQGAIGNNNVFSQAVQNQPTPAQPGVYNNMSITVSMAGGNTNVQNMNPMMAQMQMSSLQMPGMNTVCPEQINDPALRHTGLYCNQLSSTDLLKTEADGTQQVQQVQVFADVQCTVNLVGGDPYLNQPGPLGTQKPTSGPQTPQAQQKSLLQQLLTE

[4] = repression of VP16-driven luciferase reporter – cell-based, luminescence, high throughput, counter-screen for SRC1 inhibitor project (AID 588824; in the data active means inhibition above about 25%); settings: cell-based VP16 transactivation luciferase luminescence; at 3.6 µM; hits give high values

Row | SMILES | inhibition [1] | inhibition [2] | inhibition [3] | inhibition [4]
1 | Cc1ccc(CNc2ncnc3ccc(-c4ccoc4C)cc23)o1 | 58.8% (active) | 52% (active) | 62% (active) | 50.9% (active)
2 | N=c1c2c(-c3ccccc3)c(-c3ccccc3)n(Cc3ccco3)c2ncn1CCCn1ccnc1 | 34% | 54.2% (active) | 43.8% | 57.4% (active)
3 | Cn1c2c(c(=O)n(C)c1=O)C(C(F)(F)F)(C(F)(F)F)N=C(C1CCCCC1)N2 | 11.5% | 20.6% | 10.2% | 12.8%
4 | CC(=O)N1CCN(c2ncnc3ccccc23)CC1 | 29.2% | 26.3% | 45.1% | 26.3% (active)
5 | Cc1sc2ncnc(N3CCC(C(=O)Nc4ccccc4C(C)(C)C)CC3)c2c1C | 35.8% | 27.6% | 41.9% | 29.7% (active)
6 | Nc1nccc(-c2ccc(-n3cnc4ccccc43)cc2)n1 | 56.7% (active) | 27.4% | 57.7% (active) | 26.3% (active)
7 | COc1ccc2c(c1OC)C(=O)N1c3ccccc3C(=O)N(c3ccc(F)cc3)C21 (stereo unspecified) | 7.69% | 4.54% | -3.13% | 3.89%
8 | CC(=O)Nc1ccc(S(=O)(=O)c2ccnc3cc(Cl)ccc23)cc1 | 52.9% (active) | 44.1% (active) | 47% (active) | 39.2% (active)
9 | COc1ccc(-c2c[n+]3c(n2-c2ccccc2)CCCCC3)cc1 | 43.4% (active) | 39.6% (active) | 17.3% | 30.1% (active)
10 | Cc1cccc(CNc2ncnc3ccc(-c4ccoc4)cc23)c1 | 47% (active) | 40.7% (active) | 45.1% | 46% (active)
11 | CCOc1cc(C(N)=O)cc(Br)c1OCC | 37.3% | 22.4% | 43.4% | 21.6%
12 | O=C(C1CCC(CNS(=O)(=O)c2cccs2)CC1)N1CCN(c2ccc(Cl)cc2)CC1 (stereo unspecified) | 13.8% | 30.5% (active) | 14.9% | 34.6% (active)
13 | CCCCCCCCCn1c2c(c(=N)c3c1CCC3)CCC2 | 89.7% (active) | 85.2% (active) | 71.4% (active) | 84.8% (active)
14 | Clc1cncc(Cl)c1N/N=C/c1ccncc1 | 24.8% | 26.7% | 40.4% | 27.4% (active)
15 | Cn1nnnc1N=N/C(=N/Nc1ccccc1)c1ccccc1 | 79.8% (active) | 42.9% (active) | 55.5% (active) | 32.8% (active)
16 | COc1cc(C(=O)OCC(=O)Nc2sccc2C(N)=O)cc(OC)c1OC | 42.7% | 10.3% | -42.7% | 5.18%
17 | Cc1ccc(N=c2c([N+](=O)[O-])nn(-c3ccc4c(c3)OCCO4)n2O)cc1F | 36.5% | -0.46% | 19.9% | -9.63%
18 | COc1ccc(OC)c(/C=C/c2ccnc3ccccc23)c1 | 19.1% | 54.2% (active) | 34.5% | 53.7% (active)
19 | Cc1ccc(C)c(NC(=O)c2ccccc2NS(=O)(=O)c2cc([N+](=O)[O-])ccc2C)c1 | 20.5% | 25.5% | 21% | 22%
20 | CNC(=O)c1ccc(NC(=O)C2CCN(c3ncnc4sc(C)c(C)c34)CC2)cc1 | 51.6% (active) | 35.5% (active) | 48.7% (active) | 30% (active)
21 | Cn1c(=N)n(CC(=O)c2ccc(Cl)c(Cl)c2)c2ccccc21 | -33.3% | -30.2% | -189% | -61.4%
22 | CC(=O)N1CCN(c2ccc(Oc3ncnc4sccc34)cc2)CC1 | 25.7% | 16.9% | 27.3% | 16.9%
23 | COc1cccc(-c2nnc3sc(C4CCCCC4)nn23)c1 | 64.5% (active) | 29.1% | 57.4% (active) | 26.4% (active)
24 | COc1ccc(Cc2noc(CN3CCN(c4ccc(Cl)cn4)CC3)n2)cc1OC | 14.7% | 21.5% | 6.4% | 33% (active)
25 | COc1cc(/C=C2\CC(C(C)(C)C)C/C(=C\c3cc(OC)c(OC)c(OC)c3)C2=O)cc(OC)c1OC (stereo unspecified) | 58.4% (active) | 19.3% | 19.8% | 18.4%
26 | O=C(Nc1nc(-c2ccc(F)c(F)c2)cs1)c1ccc(OCC2CCCO2)cc1 (stereo unspecified) | 7.06% | 36% (active) | 5.41% | 39.4% (active)
27 | Cc1nnsc1C(=O)N/N=C/c1ccc2ccccc2c1O | 84.2% (active) | 71.3% (active) | 75% (active) | 69.8% (active)

Row | SMILES | inhibition [1] | inhibition [2] | inhibition [3] | inhibition [4]
28 | COc1ccc(NC(=O)CN(C)C(=O)C2(c3ccccc3)CCCC2)cc1 | 25.3% | 8.28% | 25.3% | 4.02%
29 | c1cncc(CNc2ncnc3ccc(-c4ccoc4)cc23)c1 | 75.2% (active) | 42.8% (active) | 66% (active) | 47.8% (active)
30 | CCCCCCCCCCCCCCCC[n+]1cccc2ccccc21 | 44.9% (active) | 69.2% (active) | 39.9% | 76% (active)
31 | CCN(CC)CCCNc1ccc2ncn3c4ccc(O)cc4c(=O)c1c23 | 16.5% | 51.3% (active) | 47.9% (active) | 49.9% (active)
32 | CCOC(=O)c1c(C)n(C)c2ccc(OC)c(NC(=O)c3cccs3)c12 | 22.9% | 35.7% (active) | 41.6% | 44.5% (active)
33 | O=c1[nH]c(=O)n(C2C[C@H](O)[C@@H](CO)O2)cc1C(F)(F)F (stereo partly specified) | 45.7% (active) | 40% (active) | 54.4% (active) | 44.3% (active)
34 | O=c1cccc2c1c1cc[nH]c3ccc(=O)n2c31 | 43% | 32.9% (active) | 54.3% (active) | 40% (active)
35 | Cc1ccc(-c2nnn(CC(=O)N(Cc3cccs3)C(C(=O)NC3CCCC3)c3ccncc3)n2)cc1 (stereo unspecified) | 58.2% (active) | 35.2% (active) | 48.4% (active) | 34.1% (active)
36 | CCCCN(CCCC)c1ncnc2nc[nH]c12 | 43.2% (active) | 30.1% (active) | 36.2% | 25.2%
37 | CCc1ccc(-c2cc(C(F)(F)F)n3nc(C(=O)Nc4cnn(Cc5ccc(C)cc5)c4)cc3n2)s1 | 10.1% | 9.55% | -3.69% | 7.47%
38 | c1nc(NCc2ccc3c(c2)OCO3)c2cc(-c3ccoc3)ccc2n1 | 70.4% (active) | 51.5% (active) | 54.8% (active) | 45.4% (active)
39 | O=[N+]([O-])c1cccc(C=NNc2ccc3ccccc3n2)c1O | -4.77% | -23.2% | -90.4% | -49.2%
40 | N=c1c2c(-c3ccccc3)c(-c3ccccc3)n(Cc3ccccc3)c2ncn1CCCn1ccnc1 | 26.8% | 62.5% (active) | 57.4% (active) | 62.8% (active)
41 | COc1cccc(-c2ccc3ncnc(NCc4cccnc4)c3c2)c1 | 45.5% (active) | 31.6% (active) | 24.8% | 36.2% (active)
42 | COc1ccc(Nc2ncnc3ccc(Br)cc23)cc1OC | 61.3% (active) | 40.6% (active) | 50.7% (active) | 42.2% (active)
43 | Cc1ccc(C(=O)O/N=C(\N)c2ccccc2)c(Cl)c1 | -11.9% | -35.4% | -120% | -64.6%
44 | C=CC[n+]1ccc(/C=C2\C=Cc3cc(C)ccc3N2CC)c2ccccc21 | 79.4% (active) | 86% (active) | 63.8% (active) | 86.7% (active)
45 | C(C#CCCCCCCCCC[n+]1ccccc1)#CCCCCCCCCC[n+]1ccccc1 | 58.9% (active) and 59.3% (active) | 70.3% (active) and 74.5% (active) | 41.7% | 73.4% (active)
46 | O=C(N/N=C/c1cc(Br)ccc1O)c1ccncc1 | 23.8% | 34.2% (active) | 26.4% | 39.9% (active)
47 | Clc1ccc(-c2csc3ncnc(NCCN4CCOCC4)c23)cc1 | 32.2% | 25.3% | 46.6% | 31.8% (active)
48 | O=C(Nc1scc(-c2ccc(Br)cc2)c1C(=O)O)c1ccccc1F | 10.7% | 15.8% | -17.2% | 10.7%
49 | O=C(NC(=S)Nc1ccc(N2CCN(C(=O)c3ccccc3)CC2)cc1)c1cccs1 | 25.8% | 23.8% | 16% | 14.3%
50 | Cc1nc2c(o1)C(=O)c1ccccc1C2=Nc1ccccc1 | 78.5% (active) | 94.3% (active) | 61.8% (active) | 79.1% (active)
51 | C/C(=N\Nc1ccc2nncn2n1)c1ccccn1 | 70.3% (active) | 65.5% (active) | 62% (active) | 56.6% (active)
52 | CC(C)(C)c1cc[n+](C2=C([O-])c3ccccc3C(=O)/C2=N\S(=O)(=O)c2cccs2)cc1 | 9.53% | 9.97% | -0.27% | 7.69%
53 | CC(O)CC(C(=O)NNc1ccccc1)C(=O)NNc1ccccc1 (stereo unspecified) | 10.1% | 16% | -6.15% | 13.1%
54 | Cc1nn(-c2ccccc2)c(Cl)c1C(=O)N1CCN(c2ncnc3c2cnn3-c2ccccc2)CC1 | 25.8% | 31.4% (active) | 4.61% | 44.9% (active)
